# Measurements taken from PubChem BioAssay (Tox21).
# Records with an inconclusive call do not appear. The source made the active and inactive calls. Calls follow the shape of the full dose curve.
# Test: qHTS assay to identify small molecule antagonists of the estrogen receptor alpha (ER-alpha) signaling pathway using the BG1 cell line (AID 743080);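 also: BG1 cells stimulated with 17beta-estradiol alongside compound; nearly all actives have a fitted effect of over 25% in size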
# Details: BG1Luc4E2 ERE-luciferase antagonist mode, luminescence; series mostly up to 70.3 µM
# Source text: National Center for Advancing Translational Sciences [NCATS]
# NIH Chemical Genomics Center [NCGC]
# U.S. Environmental Protection Agency [EPA]
# National Institutes of Environmental Health Sciences [NIEHS]
# National Toxicology Program [NTP]
# U.S. Food and Drug Administration [FDA]
# Estrogen receptor (ER), a nuclear hormone receptor, plays an important role in development, metabolic homeostasis and reproduction. Endocrine disrupting chemicals (EDCs) and their interactions with steroid hormone receptors like ER causes disruption of normal endocrine function. Therefore, it is important to understand the effect of environmental chemicals on the ER signaling pathway. To identify ER antagonists, BG1-Luc-4E2 cell line (provided by Dr. Michael Denison from University of California) has been used to screen the Tox21 10K compound library. BG1Luc4E2 cell line endogenously expresses full-length ER-alpha and is stably transfected with a plasmid containing four estrogen responsive elements (ERE) upstream of a luciferase reporter gene.
# Tox21 Assay Protocol Summary:
# BG1-Luc-4E2 cells were cultured in phenol red free assay medium containing 10% charcoal stripped FBS for 5 days before the assay was performed. The cells were dispensed at 4,000 cells/4 uL of assay medium per well into white wall/solid-bottom 1536-well plates using a Multidrop Combi (ThermoFisher Scientific, Waltham, MA) dispenser. The assay plates were incubated at a 37C and 5% CO2 for 24 h, and then 23 nL of compounds dissolved in DMSO, positive controls or DMSO only was transferred to the assay plate using a Pintool station (Kalypsys, San Diego, CA), followed by addition of 1 uL of 17beta-estradiol in assay medium using a Flying Reagent Dispenser (Aurora Discovery, San Diego, CA). After the plates were incubated at 37 C and 5% CO2 for 21.5 h, 1 uL of CellTiter-Fluor reagent (Promega, Madison, WI) of measuring cytotoxicity was added using Flying Reagent Dispenser (FRD) to each well. The assay plates were incubated at 37 C and 5% CO2 for additional 30 min and the fluorescence intensity was quantified by a ViewLux plate reader (PerkinElmer, Shelton, CT). For measuring luciferase reporter gene activity, 4 uL of ONE-Glo reagent (Promega) was added to each plate using an FRD and luminescence was quantified by a ViewLux plate reader after 30 min incubation at room temperature.
row,SMILES,outcome
1,OCCCC1CCCCC1,inactive
2,CCN(CC)CCNC(=O)c1cc(S(C)(=O)=O)ccc1OC,inactive
3,ClC(Cl)(Br)Br,inactive
4,Cc1ccc(Cl)cc1Cl,inactive
5,CC(C)NC(=O)NC(C)C,inactive
6,O=c1cc(CO)occ1O,inactive
7,CCCCCOC(=O)CCCCC,inactive
8,Cc1ccc(=O)n(-c2ccccc2)c1,inactive
9,CCCc1cc(C(N)=S)ccn1,inactive
10,CCn1ccnc1CC1COc2ccccc2O1 (stereo not given),inactive
11,Cc1cc(O)cc2c1O[C@](C)(CCC[C@H](C)CCC[C@H](C)CCCC(C)C)CC2,inactive
12,CCC=O,inactive
13,O=C1CC2CC1C1CCCC21 (stereo not given),inactive
14,CN1C(=O)N(C)C(O)C1O (stereo not given),inactive
15,O=C(O)COc1nn(Cc2ccccc2)c2ccccc12,inactive
16,CC(C)(C)NCCNC(C)(C)C,inactive
17,CCCCCSCCCCC,inactive
18,O=C1OC(=O)C2CCCCC12 (stereo not given),inactive
19,CCO[Si](CCC1CCC2OC2C1)(OCC)OCC (stereo not given),inactive
20,N=C(N)c1ccc2cc(OC(=O)c3ccc(N=C(N)N)cc3)ccc2c1,inactive

row,SMILES,outcome
1,CC(C)c1cc2c(cc1S(=O)(=O)O)[C@@]1(C)CCC[C@@](C)(C(=O)O)[C@@H]1CC2,inactive
2,FC1(F)C(F)(F)C(F)(F)C2(F)C(F)(F)C(F)(F)C(F)(F)C(F)(F)C2(F)C1(F)F (stereo not given),inactive
3,Cc1c(O)cccc1O,inactive
4,Cc1ccc(C#N)cc1,inactive
5,C=C(C)C(=O)OCCCCCCCC(C)C,inactive
6,CCCCC(CC)COC(=O)c1ccccc1O (stereo not given),inactive
7,CC1(C)C(O)C(C)(C)C1O (stereo not given),inactive
8,C=C[Si](OC(=C)C)(OC(=C)C)OC(=C)C,inactive
9,C/C=C(\C)C#N,inactive
10,CCc1nccnc1CC,inactive
11,Cc1cc2c(cc1S(N)(=O)=O)S(=O)(=O)CCC2,inactive
12,CS(=O)(=O)O,inactive
13,NC(=O)Nc1ccccc1,inactive
14,C[C@](N)(Cc1ccc(O)cc1)C(=O)O,inactive
15,Nc1ccc(S(=O)(=O)Nc2ccnn2-c2ccccc2)cc1,inactive
16,CCCCCCCCCCCC,inactive
17,N=c1nc(N2CCCCC2)cc(N)n1O,inactive
18,CC(=O)Nc1c(I)cc(I)c(C(=O)O)c1I,inactive
19,O=c1n(CCO)c(=O)n(CCO)c(=O)n1CCO,inactive
20,Nc1cc(=O)[nH]c(N)n1,inactive
